Results taken from PubChem BioAssay AID1542 (National Center for Advancing Translational Sciences (NCATS), 2009).
Inconclusive results are not listed. Calls of active or inactive are those of the source. Calls follow the shape of the dose curve; as a rule, active = well fitted curve in the direction sought with a large enough effect; inconclusive = small, poorly fitted or top-dose-only effect, or effect the other way, or another doubt; inactive = no such curve, though single readings can be large or run the other way.

molecular target: Pyruvate kinase PKM (Homo sapiens) (UniProt P14618); assay: Secondary assay for Activators of Human Pyruvate Kinase M1 isoform; settings: purified hPK-M1, LDH-coupled NADH fluorescence kinetic; series mostly up to 57.5 µM
Excerpt: Confirmatory assay NIH Chemical Genomics Center [NCGC] Matthew G. Vander Heiden, M.D., Ph.D. [Harvard Medical School, 77 Avenue Louis Pasteur, Boston, MA 02115] NCGC Assay Overview: Human pyruvate kinase […] (hPK-M1)enzyme was supplied as a highly purified (>95% pure) preparation from Harvard Medical School and a secondary assay was used to evaluate compounds. This assay couples the formation of pyruvate from hPK-R using lactate dehydrogenase (LDH) and NADH. The depletion of NADH is followed in a fluorescent-based kinetic assay that follows the formation of pyruvate to lactate, as catalyzed LDH. Pyruvate kinase substrates, PEP and ADP, were present in the assay at 0.1 mM and 4 mM respectively. In this kinetic assay initial rates were determined by following the fluorescence of NADH depletion.
NCGC Assay Protocol Summary: Three uL of substrate mix (final concentration, 50 mM Tris-Cl pH 8.0, 200 mM KCl, 15 mM MgCl2, 0.1 mM PEP, 4.0 mM ADP, and 0.2 mM NADH) was dispensed into black-solid 1536 well plates. 23 nL of compounds were delivered by a pin tool and 1 uL of enzyme mix (final concentrations, 10 nM hPK-M1 and 1 uM of LDH) was added. Plates were immediately placed in ViewLux (Perkin Elmer) and NADH fluorescence was determined at 30 second exposure intervals for between 3 and 6 minutes. Data were normalized to the uninhibited controls.

Chain of Pyruvate kinase PKM (Homo sapiens) (P14618 whole entry, looked up, canonical isoform): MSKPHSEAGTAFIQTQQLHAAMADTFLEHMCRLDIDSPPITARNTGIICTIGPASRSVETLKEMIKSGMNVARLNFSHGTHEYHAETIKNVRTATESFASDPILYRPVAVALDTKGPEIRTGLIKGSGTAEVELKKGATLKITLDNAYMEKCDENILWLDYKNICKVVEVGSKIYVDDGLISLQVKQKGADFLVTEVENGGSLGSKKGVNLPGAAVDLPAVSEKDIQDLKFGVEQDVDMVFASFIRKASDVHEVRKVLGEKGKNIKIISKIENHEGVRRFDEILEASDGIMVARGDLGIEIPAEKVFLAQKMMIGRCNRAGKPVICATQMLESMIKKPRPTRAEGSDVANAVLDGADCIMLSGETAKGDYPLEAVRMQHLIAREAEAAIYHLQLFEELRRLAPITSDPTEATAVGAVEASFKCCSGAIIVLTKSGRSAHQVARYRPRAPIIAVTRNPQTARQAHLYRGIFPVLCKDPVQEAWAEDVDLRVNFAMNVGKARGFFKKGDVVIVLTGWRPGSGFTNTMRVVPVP

Row | Compound | outcome
1 | C[C@H]1CN(S(=O)(=O)c2ccc3c(c2)OCCO3)CCN1S(=O)(=O)c1c(F)cccc1F | inactive
2 | Cc1cc2c(s1)c1cnn(Cc3ccc(Cl)cc3)c(=O)c1n2C | inactive
3 | Cc1cc2c(s1)c1cnn(Cc3cccc(Cn4ncc5c6sc(C)cc6n(C)c5c4=O)c3F)c(=O)c1n2C | inactive
4 | O=S(=O)(c1ccc2c(c1)OCCO2)N1CCN(S(=O)(=O)c2ccc3nc(Cl)c(Cl)nc3c2)CC1 | inactive
5 | COC/C=C/c1cc(F)c(S(=O)(=O)N2CCN(S(=O)(=O)c3ccc4c(c3)OCCO4)CC2)cc1F | inactive
